From PubChem BioAssay (NCI)
This is part of a sample that, as a whole, favours compounds with a hit. Of some 83,000 tested, about 20% had one in any assay.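 Single-concentration screen, 48 h exposure, 96-well plates. Endpoint: percent growth. Below 10 = active.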 Values without a mark were called inactive. Active and inactive are the calls of the source.

How the values were obtained:
Test in all cases: NCI-60 one-dose screen, 48 h (100 = growth as untreated, 0 = no growth, -100 = all killed)
Conditions in all cases: 10 µM unless noted
[1] = system: HCT-15 colon
[2] = system: HT29 colon
[3] = system: SNB-75 CNS
[4] = system: SNB-19 CNS
[5] = system: U251 CNS
[6] = system: PC-3 prostate
[7] = system: SK-MEL-5 melanoma
[8] = system: UACC-62 melanoma
[9] = system: LOX IMVI melanoma
[10] = system: SK-MEL-28 melanoma
[11] = system: SN12C renal
[12] = system: UO-31 renal
[13] = system: TK-10 renal
[14] = system: ACHN renal
[15] = system: CAKI-1 renal
[16] = system: A498 renal
[17] = system: CCRF-CEM leukemia
[18] = system: MOLT-4 leukemia
[19] = system: SK-MEL-2 melanoma
[20] = system: EKVX NSCLC

Row | Structure (SMILES) | growth [1] | growth [2] | growth [3] | growth [4] | growth [5] | growth [6] | growth [7] | growth [8] | growth [9] | growth [10] | growth [11] | growth [12] | growth [13] | growth [14] | growth [15] | growth [16] | growth [17] | growth [18] | growth [19] | growth [20]
1 | O=C(NC(Cc1cn(Cc2ccccc2)cn1)C(=O)O)OCC1c2ccccc2-c2ccccc21 (stereo not drawn) | 104% | 98.1% | 92.3% | 109% | 101% | 100% | 103% | 112% | 97.8% | 104% | 108% | 85.1% | 105% | 104% | 103% | 102% | 111% | 83.6% |  | 
2 | C/C(=N\Nc1ccc2ccccc2n1)c1ccccn1 | 22.6% | -2.94% (active) | 35.3% | 23.8% | 4.2% (active) | 4.97% (active) | -57.5% (active) | -54.8% (active) | -19.8% (active) | 30.2% | 17.5% | -39.2% (active) | 15.2% | -3.16% (active) | -10.9% (active) |  | -5.75% (active) | 1.13% (active) |  | 
3 | COc1ccc(-c2n/c(=C\c3c(O)[nH]c4ccc(OC)cc34)cc3c2=Nc2ccccc2-3)cc1 | 0.939% (active) | -47.4% (active) | 30.4% | 38.4% | -79.3% (active) | 75.8% | 18.5% | -56.4% (active) | 27.4% | -89.9% (active) | 89.4% | 73.6% | -10.8% (active) | 102% | 103% | 87.2% |  | -35.4% (active) | 96.6% | 
4 | [B-][N+](CC)(CC)c1ccccc1 | 100% | 107% | 84.1% | 105% | 99% | 99.4% | 104% | 111% | 109% | 99.7% | 108% | 83.8% | 110% | 95.1% |  | 108% | -12.5% (active) | 95.2% | 113% | 
5 | Cc1ccc(-c2ccc(Nc3ccccc3)nn2)cc1S(N)(=O)=O | 65.9% | 70.9% | 87.1% | 106% | 93.7% | 93.8% | 89.3% | 89% | 73.7% | 89.1% | 90.1% | 107% |  | 91.6% | 80.9% | 89.2% |  | 62.2% |  | 
6 | Brc1ccc(Cn2nnnc2-c2ccn(-c3ccccc3)n2)cc1 | 83% | 63.6% | 90.1% | 78.9% | 75.7% | 60.8% | 74% | 53% |  | 95.3% | 68.5% | 69.2% | 77.6% | 70.7% | 58.2% | 52.5% | 56.7% | 52.4% | 63.5% | 69.8%
7 | CC(C)(C)n1cc(-c2ccnc(NCCCNS(=O)(=O)c3ccc(Cl)cc3)c2)c(-c2cccc(F)c2)n1 | 9.66% (active) | 27.6% | 76.5% | 80% | 61.7% | 49.7% | 70.7% | 84.6% |  | 89.4% | 73.9% | 66.5% | 111% | 80.8% | 77.9% | 108% | 66.7% | 55.1% | 88.4% | 56.2%
8 | C=C(C)[C@@H]1CC[C@]2(/C=N/Nc3ccncc3)CC[C@]3(C)[C@H](CC[C@@H]4[C@@]5(C)CCCNC(C)(C)[C@@H]5CC[C@]43C)[C@@H]12 | 68.4% | 18.6% | 90.5% | 94.7% | 67.9% | 47.3% | 81.7% | 88.1% |  | 95.4% | 85.2% | 85% | 120% | 100% | 74.7% | 83.8% | 67.1% | 58% | 110% | 99.5%
9 | CN(C)CCCC1(c2ccc(F)cc2)OCc2cc(-c3ccc(C(F)(F)F)nc3)ccc21 (stereo not drawn) | 78.4% | 64.8% | 41.7% | 76.7% | 57.1% | 68.7% | 75.3% | 86.1% |  | 81% | 75.1% | 55.5% | 82.4% | 83.1% | 55.4% | 89.8% | 69.1% | 53.6% | 94.2% | 76.1%
10 | Cc1ccsc1-c1ccc2c(c1)COC2(CCCN(C)C)c1ccc(F)cc1 (stereo not drawn) | 29% | 17% | 34.9% | 67.9% | 21% | 45.6% | 0.45% (active) | 44.9% |  | 42.5% | 56.7% | 39.3% | 73.7% | 62.1% | 38.4% | 86.3% | 39% | 27.3% | 85.4% | 65.6%
11 | CCOc1ccc(NC(=O)c2ccoc2COc2ccccc2)cc1 | 101% | 107% | 107% | 95.3% | 99.4% | 95.7% | 99.1% | 79.8% |  | 101% | 99.1% | 79.8% | 101% | 106% | 95.7% | 108% | 95% | 97% | 106% | 96.1%
12 | Cc1cc(C)n(Cc2cc(C(C)(C)C)cc(C(C)(C)C)c2)c(=O)c1C#N | 86.8% | 99.4% | 96.1% | 95.8% | 97.9% | 79% | 90.7% | 72.8% |  | 102% | 90% | 80.5% | 107% | 98.4% | 104% | 97% | 87.9% | 76.6% | 107% | 75.2%
13 | COc1ccc(/C=C(\C#N)c2cc3ccccc3n2C(C)=O)cc1 | 41% | 68.8% | 74% | 87.2% | 87.1% | 84.6% | 92.2% | 74.1% |  | 87.2% | 91% | 88.1% | 126% | 102% | 69.1% | 78.3% | 75.6% | 70% | 83.3% | 78%
14 | COc1cc2nc(Cl)nc(Nc3cccc(C(=O)/C=C/c4ccc(F)cc4)c3)c2cc1OC | -4.45% (active) | 16.1% | 88.3% | 50.1% | 32.6% | 46.4% | 73.4% | 51.5% |  | 62.6% | 51.6% | 53.9% | 155% | 20% | 56.5% | 86.5% | 15.5% | 35.7% | 93.9% | 71.1%
15 | Cc1cc(Cl)c2c(N(C)C)cccc2n1 | 94.1% | 78% | 93.6% | 105% | 105% | 119% | 101% | 105% | 84.1% | 113% |  | 91.1% | 125% | 112% | 99.9% | 92.1% | 89.8% | 97.6% |  | 
16 | CC1c2ccccc2N(S(=O)(=O)c2ccccc2)C1C (stereo not drawn) | 70.5% | 67.8% | 86% | 91.5% | 88% | 81.4% | 89.2% | 71.6% |  | 92.1% | 105% | 75.7% | 100% | 93.6% | 74.5% | 104% | 78.2% | 75.1% | 76.5% | 92.5%
17 | Cc1oc(-c2ccccc2Cl)cc1C(=O)Nc1ccc(S(N)(=O)=O)cc1 | 103% | 108% | 89.9% | 99.1% | 94.9% | 107% | 97.3% | 95.8% |  | 101% | 98.2% | 88.7% | 126% | 106% | 93.9% | 105% | 96.2% | 96.3% | 104% | 91.9%
